From article PMC4336329 (PLoS ONE, 2015)
The campaign covered roughly 310,000 compounds. About 14,000 (4.5%) showed an effect of 50% or more. The effect is printed as a negative number. For the sample, strong results were picked, then their nearest neighbours and some compounds at random.

Target: human ether-à-go-go-related gene (hERG) potassium channel (human, UniProt Q12809)
Experiment: primary screen, population patch clamp on CHO cells stably expressing hERG; higher = less effect of the substance
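Note: peak tail current of the secondary pulse compared with the same well before compound.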

human ether-à-go-go-related gene (hERG) potassium channel, sequence (Q12809 whole entry, looked up): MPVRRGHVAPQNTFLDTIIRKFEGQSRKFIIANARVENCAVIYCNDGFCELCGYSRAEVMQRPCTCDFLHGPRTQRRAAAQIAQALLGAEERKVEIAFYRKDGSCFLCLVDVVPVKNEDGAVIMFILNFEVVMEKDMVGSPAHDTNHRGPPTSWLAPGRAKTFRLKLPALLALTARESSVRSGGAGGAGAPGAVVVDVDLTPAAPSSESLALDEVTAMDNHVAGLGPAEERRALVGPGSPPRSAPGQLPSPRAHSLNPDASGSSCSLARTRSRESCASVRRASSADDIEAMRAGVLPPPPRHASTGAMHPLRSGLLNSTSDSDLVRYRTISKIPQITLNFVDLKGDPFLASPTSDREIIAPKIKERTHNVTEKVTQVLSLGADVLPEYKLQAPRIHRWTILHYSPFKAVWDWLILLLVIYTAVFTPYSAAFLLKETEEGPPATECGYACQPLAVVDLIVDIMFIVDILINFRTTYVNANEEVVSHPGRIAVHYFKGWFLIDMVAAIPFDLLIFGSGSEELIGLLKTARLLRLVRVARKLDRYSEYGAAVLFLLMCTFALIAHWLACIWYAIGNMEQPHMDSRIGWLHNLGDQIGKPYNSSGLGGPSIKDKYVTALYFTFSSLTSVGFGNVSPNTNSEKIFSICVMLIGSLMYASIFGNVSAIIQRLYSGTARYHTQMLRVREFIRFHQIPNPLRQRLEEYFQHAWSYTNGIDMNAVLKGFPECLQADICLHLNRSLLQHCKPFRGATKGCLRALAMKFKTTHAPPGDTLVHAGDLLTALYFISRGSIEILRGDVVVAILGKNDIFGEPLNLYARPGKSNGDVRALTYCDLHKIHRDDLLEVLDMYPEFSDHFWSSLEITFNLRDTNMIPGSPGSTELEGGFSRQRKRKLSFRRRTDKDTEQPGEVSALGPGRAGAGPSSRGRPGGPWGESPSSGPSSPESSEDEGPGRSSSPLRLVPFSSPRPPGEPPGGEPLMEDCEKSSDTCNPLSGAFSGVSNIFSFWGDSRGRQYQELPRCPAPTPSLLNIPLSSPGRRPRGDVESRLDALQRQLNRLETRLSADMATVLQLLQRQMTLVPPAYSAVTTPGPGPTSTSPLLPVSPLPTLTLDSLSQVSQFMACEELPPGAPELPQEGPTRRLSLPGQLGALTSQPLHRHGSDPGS

`C/C(=N\NC(=O)c1ccc(O)cc1)c1cc2ccccc2o1` was tested. Which “hERG current change (%, negative = inhibition) at 10uM” value did it give?
Its value is -50.3%.

`CCOC(=O)N1CCN(Cc2nc(N)nc(Nc3ccc(C)cc3C)n2)CC1` was tested. Which “hERG current change (%, negative = inhibition) at 10uM” value did it give?
Its value is -16.7%.

For `C#Cc1ccc([C@@H]2C=C(C(=O)NC3CC3)O[C@H](OCc3ccc(CO)cc3)C2)cc1`, which “hERG current change (%, negative = inhibition) at 10uM” value is on record?
The value was -3.96%.

With `CCCN1CCN(C(=O)Nc2ccc(OCC)cc2)CC1` as the compound, how does the “hERG current change (%, negative = inhibition) at 10uM” value read?
The value was -1.93%.

Which “hERG current change (%, negative = inhibition) at 10uM” value does the source give for `O=C(CN1CCCCC1)N/N=C/c1ccccc1OCc1ccccc1` here?
The value was -30.2%.

Which “hERG current change (%, negative = inhibition) at 10uM” value does the source give for `Cc1ccc2occ(C(c3nnnn3C3CCCC3)N3CCN(C(=O)c4ccco4)CC3)c(=O)c2c1` (stereo not shown) here?
Its value is -45.7%.

Which “hERG current change (%, negative = inhibition) at 10uM” value does the source give for `O=C(/C=C/c1ccccc1)NC1CCS(=O)(=O)C1` (stereo not shown) here?
The value was 18.1%.

`Cc1occc1C(=O)NC1CCCN(Cc2ccc(CC(C)C)cc2)C1` (stereo not shown) was tested. Which “hERG current change (%, negative = inhibition) at 10uM” value did it give?
The value was -38%.

Which “hERG current change (%, negative = inhibition) at 10uM” value does the source give for `COc1ccc(-n2cnc3cc(C(=O)NCCN4CCOCC4)ccc32)cc1` here?
Its value is -23.8%.

How did the “hERG current change (%, negative = inhibition) at 10uM” value turn out when `CCOC(=O)N1CCc2c(sc(NC(=O)CN3CCOCC3)c2C#N)C1` was run?
Its value is -1.09%.

For `COc1ccccc1Nc1nc(N)nc(CSC(=S)N2CCOCC2)n1`, which “hERG current change (%, negative = inhibition) at 10uM” value is on record?
Its value is -9.92%.

`CC1CCN(CC(=O)c2cccc(C(F)(F)F)c2)CC1.O=C(O)C(=O)O` was tested. Which “hERG current change (%, negative = inhibition) at 10uM” value did it give?
The value was 7.63%.

`O=C(N/N=C/c1ccc(Cl)cc1)c1nc2ccc([N+](=O)[O-])cc2c(=O)[nH]1` was tested. Which “hERG current change (%, negative = inhibition) at 10uM” value did it give?
The value was -27.3%.

`COc1cccc(-n2nc(C(=O)N3CC(C)CC(C)C3)c3ccccc3c2=O)c1` (stereo not shown) was tested. Which “hERG current change (%, negative = inhibition) at 10uM” value did it give?
The value was 3.43%.

For `CC(=O)N1CCN(C(=O)CCc2nc3sc4c(c3c(=O)[nH]2)CCCC4)CC1`, which “hERG current change (%, negative = inhibition) at 10uM” value is on record?
Its value is 5.61%.

`COc1ccccc1CN(C)C(=O)c1cc(-c2cc(OC)c(OC)c(OC)c2)nc2ccccc12` was tested. Which “hERG current change (%, negative = inhibition) at 10uM” value did it give?
Its value is 12.9%.

Which “hERG current change (%, negative = inhibition) at 10uM” value does the source give for `COC(=O)c1ccc(CN2CCC(Oc3cccc(C(=O)N4CCOCC4)c3)CC2)cc1` here?
The value was -22.7%.

With `COc1ccc(CN2CCN(C(=O)c3cccs3)CC2)c(OC)c1OC` as the compound, how does the “hERG current change (%, negative = inhibition) at 10uM” value read?
The value was -6.53%.

How did the “hERG current change (%, negative = inhibition) at 10uM” value turn out when `Cn1c(SCC(=O)N/N=C/c2cc([N+](=O)[O-])ccc2O)nnc1-c1ccccc1` was run?
Its value is 10.5%.

Which “hERG current change (%, negative = inhibition) at 10uM” value does the source give for `C/C(=N\Nc1nncc2ccccc12)c1ccc(OCC(=O)N(C)C)cc1` here?
The value was 8.27%.

Which “hERG current change (%, negative = inhibition) at 10uM” value does the source give for `CCC(CC)C(=O)N1CC(=O)Nc2ccc(Br)cc2C1c1ccccc1` (stereo not shown) here?
The value was -73.5%.

How did the “hERG current change (%, negative = inhibition) at 10uM” value turn out when `O=C(O)c1cc(S(=O)(=O)NC2CCCc3ccccc32)ccc1O` (stereo not shown) was run?
The value was 13.5%.

Which “hERG current change (%, negative = inhibition) at 10uM” value does the source give for `Cn1sc(NC(=O)c2ccc(Cl)cc2)nc1=O` here?
Its value is 7.93%.

`COCCCn1c(=NC(=O)c2ccncc2)c(C#N)cc2c(=O)n3cccc(C)c3nc21` was tested. Which “hERG current change (%, negative = inhibition) at 10uM” value did it give?
The value was -68%.

How did the “hERG current change (%, negative = inhibition) at 10uM” value turn out when `COc1ccc(CN2CCN(c3ccccc3OC)CC2)cc1OC.O=C(O)C(=O)O` was run?
Its value is -57.9%.

`CCN1CCc2nc(N)oc2CC1.Cl` was tested. Which “hERG current change (%, negative = inhibition) at 10uM” value did it give?
Its value is 1.67%.

For `CC1CCCCC1NC(=O)Cn1cc([N+](=O)[O-])ccc1=O` (stereo not shown), which “hERG current change (%, negative = inhibition) at 10uM” value is on record?
The value was 7.67%.

How did the “hERG current change (%, negative = inhibition) at 10uM” value turn out when `O=C(Nc1nnc(-c2ccccc2Cl)s1)C1CCN(S(=O)(=O)c2ccc(Cl)cc2)CC1` was run?
The value was 28.1%.

Which “hERG current change (%, negative = inhibition) at 10uM” value does the source give for `Cc1nc2ccn(Cc3ccccc3)c(=O)c2cc1C(=O)N1CCN(c2ccc(F)cc2)CC1` here?
The value was -78.5%.

For `Cc1cc(OC(=O)c2ccccc2Cl)ccc1N1C(=O)CCC1=O`, which “hERG current change (%, negative = inhibition) at 10uM” value is on record?
Its value is -1.98%.

Which “hERG current change (%, negative = inhibition) at 10uM” value does the source give for `CC1CCC(NC(=O)C(Cc2ccccc2)n2cccc2)CC1` (stereo not shown) here?
Its value is -14.9%.

With `CCOc1ccc(NC(=O)NCCCn2c(C)nc3cc(C)c(C)cc32)cc1` as the compound, how does the “hERG current change (%, negative = inhibition) at 10uM” value read?
Its value is -55.5%.

`COc1ccc2oc(C(=O)OCC(=O)N3CCCCC3)c(C)c2c1` was tested. Which “hERG current change (%, negative = inhibition) at 10uM” value did it give?
Its value is 8.71%.

How did the “hERG current change (%, negative = inhibition) at 10uM” value turn out when `C#CCN(C(=O)c1ccc(OC)c(OC2CCN(C(C)C)CC2)c1)C1CCCCC1` was run?
The value was -46.4%.

How did the “hERG current change (%, negative = inhibition) at 10uM” value turn out when `O=C(COc1ccccc1)Nc1ccc(Cl)cc1C(=O)c1ccccc1` was run?
Its value is 6.83%.

How did the “hERG current change (%, negative = inhibition) at 10uM” value turn out when `O=C(NC1CCSc2ccccc21)c1cc([N+](=O)[O-])ccc1N1CCOCC1` (stereo not shown) was run?
Its value is -57.8%.

Which “hERG current change (%, negative = inhibition) at 10uM” value does the source give for `CCOc1ccc2nc(N(CCCN(C)C)C(=O)c3ccc(S(=O)(=O)N4CCCC4)cc3)sc2c1.Cl` here?
Its value is -70.4%.

How did the “hERG current change (%, negative = inhibition) at 10uM” value turn out when `COc1ccc2cc1Oc1ccc(cc1)C[C@H]1c3cc(c(OC)cc3CCN1C)Oc1c(OC)c(OC)cc3c1[C@@H](C2)N(C)CC3` was run?
Its value is -57.4%.

With `O=C(N/C(=C\c1cccc([N+](=O)[O-])c1)C(=O)N1CCOCC1)c1ccco1` as the compound, how does the “hERG current change (%, negative = inhibition) at 10uM” value read?
Its value is 14.9%.

With `COc1ccccc1C1CCN(Cc2ccc3ccccc3c2)CC1` as the compound, how does the “hERG current change (%, negative = inhibition) at 10uM” value read?
The value was -75%.

With `O=C(NCC1CCCO1)c1ccc(NC(=O)c2cccc([N+](=O)[O-])c2)cc1` (stereo not shown) as the compound, how does the “hERG current change (%, negative = inhibition) at 10uM” value read?
The value was 3.68%.

For `O=C(N=C1SC2CS(=O)(=O)CC2N1c1ccc(F)cc1F)C1CC1` (stereo not shown), which “hERG current change (%, negative = inhibition) at 10uM” value is on record?
The value was 2.47%.

With `Cc1cc(Cl)c(OCCCN(C)C)c(Br)c1.O=C(O)C(=O)O` as the compound, how does the “hERG current change (%, negative = inhibition) at 10uM” value read?
Its value is -40.4%.
